Laboratory results reported in PubChem BioAssay AID1851 (National Center for Advancing Translational Sciences (NCATS), 2009).
About 5,700 (36%) of roughly 16,000 compounds were called active. Not shown: some 24% with an inconclusive outcome. This is one part of the list. Values without a mark were called inactive. Calls come from the whole dose curve; as a rule, active = well fitted curve in the direction sought with a large enough effect; inconclusive = small, poorly fitted or top-dose-only effect, or effect the other way; inactive = no such curve, though single readings can be large or run the other way.

The compounds below were run against Cytochrome P450 1A2 (Homo sapiens) (UniProt P05177) (assay: Cytochrome panel assay with activity outcomes). Details: recombinant CYP, pro-luciferin dealkylation, luminescence, p450-cyp1a2; series mostly up to 57.1 µM.
% is set by controls: 0 for no effect and ±100 for the full control effect.

Chain of Cytochrome P450 1A2 (Homo sapiens) (P05177 whole entry, looked up): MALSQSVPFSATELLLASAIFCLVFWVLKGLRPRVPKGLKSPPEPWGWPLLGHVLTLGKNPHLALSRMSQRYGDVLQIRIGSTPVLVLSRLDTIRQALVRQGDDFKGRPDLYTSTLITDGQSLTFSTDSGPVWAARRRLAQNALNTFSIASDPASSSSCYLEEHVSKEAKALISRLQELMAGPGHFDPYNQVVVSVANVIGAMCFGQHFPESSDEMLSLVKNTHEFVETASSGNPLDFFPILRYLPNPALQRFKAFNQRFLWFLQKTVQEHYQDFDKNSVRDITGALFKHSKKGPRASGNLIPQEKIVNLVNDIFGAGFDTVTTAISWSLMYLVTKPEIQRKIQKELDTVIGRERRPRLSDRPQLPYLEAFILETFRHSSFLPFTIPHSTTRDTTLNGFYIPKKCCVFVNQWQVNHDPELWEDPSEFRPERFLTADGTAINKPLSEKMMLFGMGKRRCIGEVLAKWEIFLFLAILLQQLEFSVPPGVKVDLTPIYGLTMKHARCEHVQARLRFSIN

SMILES | AC50 | activity, negative = inhibition
CCCC1(C(=O)OC)C=C2C(=C(C(C)C)C(=O)C2C)CN1 (centres undefined) | inactive | –
CC(=O)Nc1ccc(S(=O)(=O)NC(CC(=O)NCCC2=CCCCC2)C(C)C)cc1 (centres undefined) | inactive | –
CCOc1c(OC(C)=O)ccc(/C=C/c2ccc3cccc(OC(C)=O)c3n2)c1[N+](=O)[O-] | 4.47 µM (active) | –
Cc1nn(C)c(Cl)c1NC(=O)OCc1ccc(F)cc1 | 14.1 µM (active) | –
OC[C@@H]1NC[C@@H](O)[C@@H](O)[C@H]1O | inactive | –
CC1(C)CC(=O)C/C(=N/NC(=O)CCCOc2ccc(Cl)cc2Cl)C1 | 15.8 µM (active) | –
Cc1cccc(CNc2ncncc2-c2ccccc2C)c1 | 2.51 µM (active) | –
O=C(O)CP(=O)(O)O | inactive | –
C[C@H]1CC(C)(C)C[C@@](OCCN2CCCCC2)(c2ccccc2)C1 | – | 0.209% [at 11.4 µM]
C=CCNC(=O)c1cccn1-c1ccsc1C(=O)OC | inactive | –
CCCc1cc(=O)oc2cc(OCC(=O)N3CCc4ccccc43)ccc12 | inactive | –
CCC/C=C(\CCC)C(NC(=O)OCC(C)C)c1ccc(C(=O)OC)cc1 (centres undefined) | 15.8 µM (active) | –
CCN(CC)C(=O)CSc1nnc(CNc2ccc(F)cc2)o1 | inactive | –
O=[N+]([O-])c1ccc(N/N=C\c2cccn2-c2ccccc2)nc1 | 3.55 µM (active) | –
Cn1c(CNS(=O)(=O)c2ccc(F)cc2)n[nH]c1=S | inactive | –
O=c1c(-c2cccs2)nc2cnc(Oc3cccc(Cl)c3)nc2n1C[C@H]1CCCO1 | 3.16 µM (active) | –
C#CCCCO/N=C1/C[C@@H](O)[C@@H](O)[C@@H]2[C@@H]3C(=O)N(CCC(=O)OCC)C(=O)[C@H]3CC[C@H]12 | – | -10.2% [at 11.4 µM]
COCCCN1C(=O)C(=O)/C(=C(/O)c2ccc(OC(C)C)c(C)c2)C1c1ccncc1 (centres undefined) | – | 15.5% [at 11.4 µM]
CC(=O)O[C@]1(C(C)=O)CC[C@@H]2[C@@H]3C=C(C)C4=CC(=O)CC[C@@]4(C)[C@H]3CC[C@]21C | inactive | –
FC(F)(F)c1ccccc1-n1ccnc1 | 0.251 µM (active) | –
COC(=O)[C@@]1(Cc2ccc(OC)cc2)[C@H]2c3cc(C(=O)N4CCCC4)n(Cc4cc(F)cc5c4OCOC5)c3C[C@H]2CN1C(=O)c1ccccc1 | inactive | –
Cc1ccc(C(=O)NCCNC(=O)CN2CCOCC2)cc1 | inactive | –
CC(=O)NCCNc1ncnc2ccc(-c3ccoc3)cc12 | 12.6 µM (active) | –

SMILES | AC50 | activity, negative = inhibition
CCOC(=O)C1CN(S(=O)(=O)c2cccc(C(F)(F)F)c2)c2cc(CC(=O)OC)ccc2O1 (centres undefined) | inactive | –
O=C(O)c1cc(S(=O)(=O)N2CCCCC2)ccc1F | inactive | –
Cc1ccc(NC(=S)NCCN2CCOCC2)cc1C | inactive | –
O=c1oc2cc(Oc3c([N+](=O)[O-])cc(C(F)(F)F)cc3[N+](=O)[O-])ccc2c2c1CCCC2 | 3.16 µM (active) | –
CC#CCCCC(=O)Nc1cc(OC)nc(OC)n1 | 0.355 µM (active) | –
NC(N)=NC(N)=Nc1ccccc1 (tested in a mixture with another compound) | 3.16 µM (active) | –
N#Cc1ccc(CN2CC[C@@]3(CCCN(C(=O)c4cc(C(F)(F)F)cc(C(F)(F)F)c4)C3)C2)cc1 | 25.1 µM (active) | –
C=CC[C@@H]1C=C[C@H](O/N=C(\C)CCN2CCCCc3nc(C)c(C)cc32)[C@H](CO)O1 | – | -6.73% [at 11.4 µM]
CN1CCCCC1=NCCCn1cnc2c1c(=O)n(C)c(=O)n2C | inactive | –
O=C(O)CSc1ncccc1[N+](=O)[O-] | – | 2.52% [at 11.4 µM]
CC(C)N(CCC(=O)c1ccc2ccccc2c1)Cc1ccccc1 | 3.98 µM (active) | –
O[C@@](CCN1CCCCC1)(c1ccccc1)C1CCCCC1 | inactive | –
COc1ccc(CN2CN=C(Nc3nc4ccccc4s3)NC2)cc1 | 12.6 µM (active) | –
Cc1ccc(C(=O)c2ccc(CC(=O)O)n2C)cc1 | inactive | –
CCOc1cc2[nH]c(=O)n(CCCC(=O)NCc3ccc(OC)cc3)c(=O)c2cc1OCC | inactive | –
Cc1ccc(C(=O)NNC(=O)C2CCCN(c3ncccn3)C2)cc1 (centres undefined) | inactive | –
CN(C)CCCO[C@H]1[C@@H]2OC(C)(C)O[C@@H]2O[C@@H]1[C@H](O)CO | inactive | –
Cc1c(C)n(C(=O)CN2CCC(C)CC2)c2ccccc12 | 4.47 µM (active) | –
Cc1ccc(N(C(=O)C(F)(F)F)C(C(=O)NC2CCCCC2)c2cccs2)cc1C (centres undefined) | inactive | –
COC(=O)N1CCC2(CCCN(c3ccc(-c4ccccc4)cc3)C2)CC1 | 20 µM (active) | –
Cc1c(NC(=O)CN2CCN(c3ccccc3)CC2)c(=O)n(-c2ccccc2)n1C | inactive | –
COc1cc(/C=N/NC(=O)c2cccc([N+](=O)[O-])c2)ccc1OCc1ccc(C)cc1 | inactive | –
CC(=O)OC[C@@H]1O[C@H](CCON=C(C)C)C=C[C@@H]1OC(C)=O | – | 4.98% [at 11.4 µM]

SMILES | AC50 | activity, negative = inhibition
CCc1ccc(N(C(=O)c2ccoc2C)C(C(=O)NC2CCCC2)c2ccc(OC)cc2)cc1 (centres undefined) | inactive | –
c1ccc([P+](CC[P+](c2ccccc2)(c2ccccc2)c2ccccc2)(c2ccccc2)c2ccccc2)cc1 | – | -7.8% [at 11.4 µM]
O=C(NC(=S)Nc1cccc(Cl)c1N1CCCCC1)c1ccco1 | 12.6 µM (active) | –
CCOc1ccc(-n2cc(C(=O)NCc3ccco3)c3cc(OC)c(OC)cc3c2=O)cc1 | inactive | –
c1ccc(-c2ccc(N3CC[C@@]4(CCCNC4)C3)cc2)cc1 | 12.6 µM (active) | –
Cc1ccc(OCC(=O)Nn2cnc3ccccc32)cc1 | 6.31 µM (active) | –
CN1CCN(CCCBr)CC1 | – | -20.9% [at 11.4 µM]
O=C(Nc1ccc(Cl)cc1)c1cnc(-c2ccccc2)nc1-c1ccccc1 | 0.708 µM (active) | –
CCCC[C@H]1C[C@@H]1[C@@H]1N(P(=O)(c2ccccc2)c2ccccc2)C[C@@](O)(c2ccccc2)CC12CC2 | inactive | –
COC(=O)[C@@H]1O[C@@H](c2c(OC)c(OC)c(C)c(OC)c2OC)[C@H](C)[C@@H](O)[C@@H]1C | – | -4.49% [at 11.4 µM]
NC(N)=NC(N)=Nc1cccc(Cl)c1 | inactive | –
O=C(NCC(=O)N(c1ccccc1)C(C(=O)NC1CCCC1)c1cccnc1)c1cccs1 (centres undefined) | inactive | –
CSc1ccc(C#N)cc1NC(=O)c1cccc(Cl)c1 | 6.31 µM (active) | –
Cc1cc2c(nc1C)CCCN2C[C@@H](O)CN1CCN(C)CC1 | – | -2.48% [at 11.4 µM]
NC/C=C\C(=O)O | inactive | –
O=C(CSc1nnc(Cn2nnc3ccccc32)o1)Nc1cccc(Cl)c1 | 12.6 µM (active) | –
Cc1cc(NC(=O)Nc2ccc(F)cc2)no1 | 10 µM (active) | –
O=C(/C=C\NCC(=O)c1ccccc1)c1ccccc1 | 5.01 µM (active) | –
NC(N)=NC(N)=Nc1ccccc1 | 31.6 µM (active) | –
N#Cc1ccc(-c2ccc(F)cc2)nc1Oc1ccc(Cl)c(Cl)c1 | 1 µM (active) | –
CN1CCc2cc(NC(=O)Nc3cccnc3)ccc21 | 0.0794 µM (active) | –
Cc1ccc(-n2c3c(c(=O)[nH]c2=O)C(NS(=O)(=O)c2ccc(C)cc2)(C(F)(F)F)C(=O)N3)cc1 (centres undefined) | inactive | –
COc1ccccc1-c1ccc2ncnc(N3CCN(C)CC3)c2c1 | 3.16 µM (active) | –

SMILES | AC50 | activity, negative = inhibition
NS(=O)(=O)c1cc2c(cc1Cl)N[C@@H](C(Cl)Cl)NS2(=O)=O | inactive | –
Cc1noc(C)c1-c1nccc(N(C)Cc2ccco2)n1 | 2 µM (active) | –
O=C(N/N=C\c1cccc(O)c1)c1ccncc1 | – | -15.7% [at 11.4 µM]
O=S(=O)(NCc1cc(-c2ccccc2Cl)no1)c1ccc(Cl)cc1 | 1 µM (active) | –
CCOC(=O)Cc1c(C)nc2c(C#N)c[nH]n2c1=O | inactive | –
CCn1c(=O)cc(SCC(=O)N2CCN(C(=O)c3ccco3)CC2)c2ccccc21 | inactive | –
Cc1ccc(/C=N/n2c(COc3ccccc3)n[nH]c2=S)s1 | 0.501 µM (active) | –
CSc1nc2n(n1)C(c1cccc(F)c1)C(C(=O)Nc1ccc(C)cc1C)=C(C)N2 (centres undefined) | inactive | –
CCOc1ccccc1NC(=O)C1=C(C)NC(=O)NC1c1cccc(OC)c1OC (centres undefined) | inactive | –
O=C1Nc2ccc(F)cc2C12SCCS2 | 15.8 µM (active) | –
Cn1c(=O)c2[nH]c(CSCc3ccccc3)nc2n(C)c1=O | – | -15.4% [at 2.29 µM]
c1ccc2nc(C3=NCCN3)cnc2c1 | 0.398 µM (active) | –
COC(=O)CNC(=O)/C=C/c1ccc(OC)cc1 | 12.6 µM (active) | –
COc1ccc(CNc2ncnc3ccc(-c4ccccc4OC)cc23)c(OC)c1 | 3.16 µM (active) | –
COc1ccc(-c2cc(C(F)(F)F)n3nc(C(=O)NCc4ccco4)c(Cl)c3n2)cc1 | 3.55 µM (active) | –
CC(=O)OC[C@@H]1O[C@@H](O/N=C2/C[C@@H](O)[C@@H](O)[C@@H]3[C@@H]4C(=O)N([C@@H](C)c5ccccc5)C(=O)[C@H]4CC[C@H]23)[C@H](OC(C)=O)[C@H](OC(C)=O)[C@@H]1OC(C)=O | – | 3.02% [at 11.4 µM]
NNC(=O)[C@@H](O)[C@H](O)[C@H](O)CO | – | -0.774% [at 11.4 µM]
c1ccc(CNc2ncncc2-c2ccoc2)cc1 | 5.01 µM (active) | –
Nc1ncnc2nn([C@H]3O[C@@H](CO)[C@@H](O)[C@H]3O)nc12 | – | -11.4% [at 11.4 µM]
Nc1nc(SCc2ccccc2Cl)cc(C(=O)O)n1 | – | 6.21% [at 2.29 µM]
